Source: PubChem BioAssay (NCI)
About 79,000 compounds went through this panel and 15% of them were active in at least one assay; those are over-represented in the sample as a whole. The source made the active and inactive calls. Rule as the data show it: active = growth inhibition above about 70%; inactive = the rest.

Experiments:
[1] = NCI Yeast Anticancer Drug Screen. Data for the rad52 strain (AID 147);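 also: 0% = growth of vehicle-treated control cultures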; conditions: S. cerevisiae rad52 mutant growth inhibition, active compounds read high
In short: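 Growth of repair-deficient yeast cells was compared between compound-treated and vehicle-treated cultures to give percent inhibition.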

[2] = NCI Yeast Anticancer Drug Screen. Data for the wt1 strain (AID 149);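 also: 0% = growth of vehicle-treated wt1 cultures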; conditions: S. cerevisiae wt1 strain (SPY 50644) growth inhibition, active compounds read high
In short: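 wt1 strain grown with compound or vehicle; inhibition taken from the growth difference.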

[3] = NCI Yeast Anticancer Drug Screen. Data for the rad50EPP+ strain (AID 151);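 also: 0% = growth of vehicle-treated control cultures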; conditions: S. cerevisiae rad50 mutant strain, active compounds read high
In short: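 Measured: growth inhibition of rad50EPP+ yeast. Reference: vehicle-treated controls. Screen uses strains with defined genetic alterations in DNA damage repair or cell cycle control.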

[4] = NCI Yeast Anticancer Drug Screen. Data for the mgt1 strain (AID 153); conditions: S. cerevisiae mgt1 mutant growth inhibition, active compounds read high
In short: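 Compounds were applied to mgt1 mutant yeast, and growth was then compared against vehicle-treated control cultures to give percent inhibition.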

[5] = NCI Yeast Anticancer Drug Screen. Data for the rad50 strain (AID 155);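 also: 0% = growth of vehicle-only cultures of the same strain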; conditions: S. cerevisiae rad50 strain growth inhibition, active compounds read high
In short: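 DNA repair mutant yeast, compound exposure, growth read-out; inhibition is taken relative to vehicle.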

[6] = NCI Yeast Anticancer Drug Screen. Data for the mec2-1 strain (AID 157); conditions: S. cerevisiae mec2-1 strain, active compounds read high
In short: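 Compounds were applied to mec2-1 yeast cells. Their growth was then compared with that of vehicle-treated cultures to give growth inhibition.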

[7] = NCI Yeast Anticancer Drug Screen. Data for the rad14 strain (AID 159);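 also: 0% = growth of vehicle-treated control cultures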; conditions: S. cerevisiae rad14 strain growth inhibition, active compounds read high
In short: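 DNA repair-defective yeast, compound-exposed; % growth inhibition derived by comparison with vehicle-treated controls.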

[8] = NCI Yeast Anticancer Drug Screen. Data for the sgs1 mgt1 strain (AID 161);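 also: 0% = growth of cultures given vehicle only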; conditions: S. cerevisiae sgs1 mgt1 strain, active compounds read high
In short: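 This yeast growth screen uses a strain with defined DNA-repair lesions; compound-treated growth is compared with vehicle-treated growth.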

[9] = NCI Yeast Anticancer Drug Screen. Data for the CLN2oe strain (AID 163);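 also: 0% = growth of vehicle-only control cultures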; conditions: S. cerevisiae CLN2oe strain, active compounds read high
In short: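 Cells of an engineered yeast line with disturbed cell-cycle regulation are treated with compound. Inhibition of growth is then calculated relative to the vehicle-treated reference.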

[10] = NCI Yeast Anticancer Drug Screen. Data for the bub3 strain (AID 167); conditions: S. cerevisiae bub3 mutant strain, active compounds read high
In short: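 In this screen, a yeast mutant lacking normal mitotic checkpoint function is challenged with compound. Relative growth versus vehicle gives the inhibition value.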

[11] = NCI Yeast Anticancer Drug Screen. Data for the wt2 strain (AID 169);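 also: 0% = growth of vehicle-treated yeast cultures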; conditions: S. cerevisiae wt2 strain growth inhibition, active compounds read high
In short: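 Growth of compound-treated yeast is measured and expressed as inhibition relative to vehicle-only controls.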

[12] = NCI Yeast Anticancer Drug Screen. Data for the mlh1 strain (AID 171);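 also: 0% = growth of vehicle-treated control cultures of the same strain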; conditions: S. cerevisiae mlh1 strain growth inhibition, active compounds read high
In short: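 Test agents were incubated with yeast bearing a defined DNA damage repair or cell cycle control alteration; values are growth inhibition normalised to vehicle-treated cultures.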

[13] = NCI Yeast Anticancer Drug Screen. Data for the sgs1 strain (AID 173);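 also: 0% = growth of vehicle-only control cultures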; conditions: S. cerevisiae sgs1 mutant, active compounds read high
In short: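 Strain with an altered DNA repair or cell cycle pathway exposed to compound. Growth then measured. Value = inhibition versus vehicle control.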

[14] = NCI Yeast Anticancer Drug Screen. Data for the mlh1 rad18 strain (AID 175); conditions: S. cerevisiae mlh1 rad18 strain growth inhibition, active compounds read high
In short: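 A repair-deficient yeast strain is exposed to test compound, and growth is scored relative to vehicle-treated controls.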

[15] = NCI Yeast Anticancer Drug Screen. Data for the rad18 strain (AID 177); conditions: S. cerevisiae rad18 mutant growth inhibition, active compounds read high
In short: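 DNA-repair-defective yeast; compound treatment; growth inhibition scored against vehicle.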

[16] = at 5.0 µM (retest, dose inferred, filed as 0.5)
[17] = at 50.0 µM (retest, dose inferred, filed as 5.0)

Measured: growth inhibition

CC(=O)NC(c1nc2cc(C)c(C)cc2[nH]1)c1nc2cc(C)c(C)cc2[nH]1
active: [4]; at 100.0 µM 80% | [5]; [17] 94% | [6]; [17] 94% | [6]; at 100.0 µM 78% | [8]; [17] 78% | [10]; [17] 82% | [10]; at 100.0 µM 82% | [13]; at 100.0 µM 73% | [14]; [17] 95%
inactive: [1]; at 1.2 µM 0% | [1]; at 3.7 µM -2% | [1]; at 11.0 µM 5% | [1]; at 33.0 µM 28% | [1]; at 100.0 µM 62% | [2]; at 1.2 µM -20% | [2]; at 3.7 µM -28% | [2]; at 11.0 µM -14% | [2]; at 33.0 µM 16% | [2]; at 100.0 µM 62% | [3]; at 1.2 µM -1% | [3]; at 3.7 µM 7% | [3]; at 11.0 µM 1% | [3]; at 33.0 µM 19% | [3]; at 100.0 µM 47% | [4]; at 1.2 µM 11% | [4]; at 3.7 µM 19% | [4]; at 11.0 µM 31% | [4]; at 33.0 µM 59% | [5]; at 1.2 µM 13% | [5]; at 3.7 µM 4% | [5]; [16] 29% | [5]; at 11.0 µM 15% | [5]; at 33.0 µM 39% | [5]; at 50.0 µM 61.3% | [5]; at 100.0 µM 67% | [6]; at 1.2 µM 11% | [6]; at 3.7 µM 15% | [6]; [16] 36% | [6]; at 11.0 µM 22% | [6]; at 33.0 µM 42% | [6]; at 50.0 µM 37.2% | [7]; at 1.2 µM -22% | [7]; at 3.7 µM -21% | [7]; at 11.0 µM -9% | [7]; at 33.0 µM 21% | [7]; at 100.0 µM 66% | [8]; [16] -16% | [8]; at 50.0 µM 57.5% | [9]; at 1.2 µM -11% | [9]; at 3.7 µM 2% | [9]; at 11.0 µM -18% | [9]; at 33.0 µM 12% | [9]; at 100.0 µM 62% | [10]; at 1.2 µM -2% | [10]; at 3.7 µM 15% | [10]; [16] 16% | [10]; at 11.0 µM 22% | [10]; at 33.0 µM 56% | [10]; at 50.0 µM 63.1% | [11]; at 1.2 µM -27% | [11]; at 3.7 µM -25% | [11]; at 11.0 µM -20% | [11]; at 33.0 µM 20% | [11]; at 100.0 µM 60% | [12]; at 1.2 µM -45% | [12]; at 3.7 µM -33% | [12]; at 11.0 µM -17% | [12]; at 33.0 µM 19% | [12]; at 100.0 µM 64% | [13]; at 1.2 µM -4% | [13]; at 3.7 µM -2% | [13]; at 11.0 µM -1% | [13]; at 33.0 µM 36% | [14]; [16] 35% | [14]; at 50.0 µM 37.6% | [15]; at 1.2 µM -4% | [15]; at 3.7 µM 1% | [15]; at 11.0 µM 6% | [15]; at 33.0 µM 22% | [15]; at 100.0 µM 55%
